Laboratory results from PubChem BioAssay.
Inconclusive results are not listed. The source made the active and inactive calls.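 How the source made its calls, unless noted: active means GFP response, as percent of the DMSO control, above the screen-wide mean plus 3 SD, about 139; inconclusive means no response measured because the compound's own fluorescence interfered; inactive means the rest.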

Tests used:
[1] = rapamycin-like changes in RPL19A-GFP expression – cell-based, S. cerevisiae, multiplex flow cytometry, primary screen (AID 1862; in the data active means percent of DMSO control GFP below about 86%;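 further: lower values mimic rapamycin by blocking the RPL19A rise seen in DMSO cells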); settings: S. cerevisiae RPL19A-GFP strain, flow cytometry fluorescence, 3 h; at 10 µM; stronger effect = lower value
[2] = TOR pathway GLN3 branch reporter MEP2-GFP changes – S. cerevisiae, multiplex flow cytometry, primary screen (AID 1867);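 further: median GFP channel fluorescence of barcode-gated MEP2-GFP cells measured by flow cytometry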; settings: S. cerevisiae MEP2-GFP strain, 3 h, at 10 µM, stronger effect = higher value, 100% means same as DMSO wells
[3] = TOR pathway RTG branch CIT2 reporter changes – S. cerevisiae, GFP fusion, multiplex flow cytometry, primary screen (AID 1870;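 active means percent response above a set limit, the screen-wide mean plus 3 SD, cut at about 130% in these data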;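 further: barcoded CIT2-GFP strain pooled with four other GFP strains with rapamycin as positive control; median GFP fluorescence per well over plate mean of DMSO wells so 100% = DMSO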); settings: S. cerevisiae CIT2-GFP expression, 3 h, at 10 µM, stronger effect = higher value
[4] = TOR pathway LAP4-GFP level changes – S. cerevisiae, multiplex flow cytometry, primary screen (AID 1873;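 active means GFP signal, as percent of the solvent control, above the screen mean plus 3 SD, about 149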); settings: S. cerevisiae LAP4-GFP expression, 3 h, at 10 µM, stronger effect = higher value
[5] = yeast AGP1-GFP level changes, GLN3 branch – cell-based, multiplex flow cytometry, S. cerevisiae, primary screen (AID 1887;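 active means GFP signal above the screen-wide mean plus 3 SD, that is over about 124.5% of the solvent control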;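 further: AGP1-GFP fusion strain of S. cerevisiae within a five-strain barcoded multiplex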); settings: 3 h, at 10 µM, stronger effect = higher value
[6] = reduced mouse 2C T cell binding to pMHC/ICAM-1 vesicles – MLPCN validation set, flow cytometry, LFA-1/ICAM-1 modulator project, pilot screen (AID 2523;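 active means response below a set limit, under 55% cells CD8-positive and vesicle-bound, and CD8 cells' 90th-percentile brightness under 279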;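 on vesicle binding response: mean PE anti-B7-1 fluorescence of CD8+ cells relative to row control; 100% = QL9-loaded vesicles with DMSO vehicle in the same plate row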); settings: 2C mouse CD8+ T cells, at 7 µM, stronger effect = lower value; double positive events: measured here: CD8+/vesicle+ event percentage
[7] = target: Integrin beta-1 (Homo sapiens) + Integrin alpha-4 (Homo sapiens) (UniProt P13612+P05556); test: alpha4beta1 integrin LIBS antibody binding reduction – U937 cells, HUTS-21 mAb, flow cytometry, validation set, VLA-4 allosteric modulator project, pilot screen (AID 2674;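 active means inhibition above 50%, about 3 SD of the validation set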;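 further: antibody binding induced by the VLA-4 ligand LDV present at three times its Kd; 0% = LDV ligand with antibody and no compound and 100% = antibody without LDV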); settings: HUTS-21 LIBS mAb binding, at 6.7 µM, stronger effect = higher value, binding induced by LDV ligand
[8] = calorie-restriction mimetic ROS inhibitors, yeast – validation compound set, pilot screen (AID 2706;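 active means superoxide response below 65% of plate, a cut near 3 SD across the whole screen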;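 further: yeast exposed to compound for one week at 30 degrees C before staining; 100% = mean of all compound wells on the same plate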); settings: S. cerevisiae aging, superoxide DHE fluorescence; at 10 µM; stronger effect = lower value
[9] = target: Beta-adrenergic receptor kinase 1 (Homo sapiens) (UniProt P25098); test: GRK2 binders displacing RNA aptamer, biochemical, validation, human GRK2, bead flow cytometry (AID 488806;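 active means aptamer binding inhibition above 30%, about 3 SD of noise from non-fluorescent compounds; inactive means inhibition at or below 30%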); settings: bead-bound GRK2, FAM-aptamer displacement, at 10 µM, stronger effect = higher value
[10] = target: Beta-2 adrenergic receptor (Homo sapiens) (UniProt P07550); test: agonist-induced loss of surface beta2AR – cell-based, FAP fluorogen, flow cytometry, validation set, pilot screen (AID 504459;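 active means percent response above 42, roughly 3 SD of non-fluorescent test compounds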;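 further: agonist-driven loss of surface beta2AR via internalization measured by FAP dye flow cytometry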); settings: Am2.2-beta2AR cells, at 10 µM, stronger effect = higher value
[11] = target: AP-2 complex subunit beta (Homo sapiens) (UniProt P63010); test: beta-arrestin/AP2 interaction blockers – biochemical, validation set, GST-AP2 beads, flow cytometry, pilot screen (AID 504541;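 active means inhibition above 54%, about 3 SD of non-fluorescent compounds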;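 further: AP2 carries R879A mutation and is captured from E. coli lysate; bead-bound FITC arrestin peptide fluorescence measuring arrestin peptide binding to AP2; 0% = DMSO wells and 100% = excess unlabeled arrestin peptide control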); settings: FITC arrestin peptide, at 10 µM, stronger effect = higher value, AP2 beta2 appendage fragment, R879A mutant
[12] = cytosolic pH regulators acting via V-ATPase – S. cerevisiae, pHLuorin, HTS validation (AID 504600; in the data active means response above about 15%;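 further: plate controls were DMSO for no effect and reference compound for full effect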); settings: V-ATPase proton transport, at 10 µM, stronger effect = higher value
[13] = tested on: anti-desmoglein-3 scFv antibody binding to human DSG3; test: blockers of pathogenic pemphigus antibody–desmoglein-3 binding – biochemical, validation compound set, bead-based, flow cytometry, pilot screen (AID 588368;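 active means binding below the plate cutoff, the plate median minus 3 SD, with a reading above zero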;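 further: signal is the median channel fluorescence of bead-bound GFP antibody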); settings: Protein G beads, DSG3-Fc, scFv-GFP binding, at 10 µM, stronger effect = lower value
[14] = Nile Red efflux blockade in pump-expressing yeast – validation compound set, multiplex, phenotypic, pilot screen (AID 588506;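 active means efflux inhibition above 0.42, the validation set average plus 4 SD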;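 further: Nile Red retained in cells so higher fluorescence means more efflux inhibition; 0 = negative control wells and 1 = enniatin B 25 µM full block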); settings: S. cerevisiae pump-expressing triplex, Nile Red efflux flow cytometry; at 10 µM; stronger effect = higher value; the pumps come from Candida albicans
[15] = target: ATP-binding cassette sub-family B member 6 (Homo sapiens) (UniProt Q9NP58); test: blockers of ABCB6-driven porphyrin uptake – K562-ABCB6 cells, flow cytometry, validation set, pilot screen (AID 588550;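 active means inhibition above the screen-wide mean plus 3 SD, about 51%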;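 further: 0% = DMSO wells and 100% = benzethonium chloride 70 µM positive control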); settings: K562-ABCB6 porphyrin accumulation, 1 h, at 10 µM, stronger effect = higher value
[16] = AML differentiation inducers, ER-HoxA9 marrow cells – cell-based, GFP/MAC1 double positive, flow cytometry, validation set, primary screen (AID 588685;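 active means differentiation response of at least 50%, scaled between solvent and reference control, from cells with both markers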;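 further: compound exposure lasts four days before antibody staining and flow analysis; 0% = DMSO wells and 100% = 5 µM fulvestrant positive control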); settings: stronger effect = higher value, normalized: vehicle 0, fulvestrant 100

AP-2 complex subunit beta (Homo sapiens), sequence (P63010 whole entry, looked up, the tested form may be a part, one chain of several): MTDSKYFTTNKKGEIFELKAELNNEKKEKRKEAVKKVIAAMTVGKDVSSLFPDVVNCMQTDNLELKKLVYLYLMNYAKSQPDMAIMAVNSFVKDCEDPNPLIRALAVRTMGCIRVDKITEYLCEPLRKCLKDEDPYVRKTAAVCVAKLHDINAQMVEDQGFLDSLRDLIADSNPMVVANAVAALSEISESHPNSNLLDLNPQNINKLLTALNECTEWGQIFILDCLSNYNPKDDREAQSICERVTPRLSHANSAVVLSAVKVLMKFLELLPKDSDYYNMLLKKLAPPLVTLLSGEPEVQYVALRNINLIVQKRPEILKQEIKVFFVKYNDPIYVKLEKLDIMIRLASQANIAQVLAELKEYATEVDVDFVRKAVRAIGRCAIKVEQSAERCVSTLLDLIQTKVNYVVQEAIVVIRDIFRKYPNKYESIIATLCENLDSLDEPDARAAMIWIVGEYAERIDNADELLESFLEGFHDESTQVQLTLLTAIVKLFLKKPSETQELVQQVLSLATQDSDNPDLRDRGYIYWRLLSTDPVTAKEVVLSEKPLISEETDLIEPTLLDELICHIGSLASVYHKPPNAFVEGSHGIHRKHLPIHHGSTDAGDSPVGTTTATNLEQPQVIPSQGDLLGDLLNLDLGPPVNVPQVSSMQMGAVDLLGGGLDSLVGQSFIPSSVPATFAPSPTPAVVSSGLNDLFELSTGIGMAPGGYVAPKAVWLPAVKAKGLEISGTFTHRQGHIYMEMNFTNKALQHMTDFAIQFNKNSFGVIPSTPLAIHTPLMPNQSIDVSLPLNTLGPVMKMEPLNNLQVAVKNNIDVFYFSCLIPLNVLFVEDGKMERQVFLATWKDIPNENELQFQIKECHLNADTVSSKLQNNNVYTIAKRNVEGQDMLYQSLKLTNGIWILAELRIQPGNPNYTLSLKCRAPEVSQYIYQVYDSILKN
Beta-2 adrenergic receptor (Homo sapiens), sequence (P07550 whole entry, looked up): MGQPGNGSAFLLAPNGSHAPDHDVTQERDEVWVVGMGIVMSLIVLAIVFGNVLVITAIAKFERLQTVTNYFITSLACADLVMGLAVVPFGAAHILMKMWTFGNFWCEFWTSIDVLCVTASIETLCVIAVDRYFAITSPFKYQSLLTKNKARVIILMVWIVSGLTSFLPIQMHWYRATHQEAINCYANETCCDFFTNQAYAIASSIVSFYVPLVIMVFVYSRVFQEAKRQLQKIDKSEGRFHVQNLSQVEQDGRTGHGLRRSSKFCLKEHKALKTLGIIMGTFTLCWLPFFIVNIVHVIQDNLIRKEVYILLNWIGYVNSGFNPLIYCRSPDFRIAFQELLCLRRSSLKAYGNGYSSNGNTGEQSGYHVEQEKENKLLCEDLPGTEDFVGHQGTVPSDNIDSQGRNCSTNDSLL
ATP-binding cassette sub-family B member 6 (Homo sapiens), sequence (Q9NP58 whole entry, looked up): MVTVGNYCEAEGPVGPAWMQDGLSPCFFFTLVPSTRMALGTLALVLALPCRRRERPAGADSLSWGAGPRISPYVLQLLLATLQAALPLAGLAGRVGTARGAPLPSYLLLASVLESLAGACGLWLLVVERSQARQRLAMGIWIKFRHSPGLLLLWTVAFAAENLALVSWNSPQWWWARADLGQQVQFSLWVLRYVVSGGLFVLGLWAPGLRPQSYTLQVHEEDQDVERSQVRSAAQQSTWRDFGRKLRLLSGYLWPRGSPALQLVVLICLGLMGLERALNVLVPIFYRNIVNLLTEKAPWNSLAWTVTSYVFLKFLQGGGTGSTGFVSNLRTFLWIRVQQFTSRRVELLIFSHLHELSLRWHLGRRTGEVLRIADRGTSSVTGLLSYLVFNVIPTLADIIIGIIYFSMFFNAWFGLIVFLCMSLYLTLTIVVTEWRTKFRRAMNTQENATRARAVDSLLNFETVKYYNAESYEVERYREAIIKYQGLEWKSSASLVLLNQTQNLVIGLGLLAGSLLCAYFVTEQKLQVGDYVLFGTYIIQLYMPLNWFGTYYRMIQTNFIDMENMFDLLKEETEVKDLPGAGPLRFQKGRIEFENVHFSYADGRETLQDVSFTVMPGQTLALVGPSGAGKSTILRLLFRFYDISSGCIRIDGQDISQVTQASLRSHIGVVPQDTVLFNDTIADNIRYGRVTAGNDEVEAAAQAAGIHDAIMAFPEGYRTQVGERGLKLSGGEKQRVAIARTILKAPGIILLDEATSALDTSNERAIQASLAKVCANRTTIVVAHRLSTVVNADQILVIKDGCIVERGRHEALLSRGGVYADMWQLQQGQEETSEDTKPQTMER
Integrin beta-1 (Homo sapiens) + Integrin alpha-4 (Homo sapiens), sequence (P05556 whole entry, looked up): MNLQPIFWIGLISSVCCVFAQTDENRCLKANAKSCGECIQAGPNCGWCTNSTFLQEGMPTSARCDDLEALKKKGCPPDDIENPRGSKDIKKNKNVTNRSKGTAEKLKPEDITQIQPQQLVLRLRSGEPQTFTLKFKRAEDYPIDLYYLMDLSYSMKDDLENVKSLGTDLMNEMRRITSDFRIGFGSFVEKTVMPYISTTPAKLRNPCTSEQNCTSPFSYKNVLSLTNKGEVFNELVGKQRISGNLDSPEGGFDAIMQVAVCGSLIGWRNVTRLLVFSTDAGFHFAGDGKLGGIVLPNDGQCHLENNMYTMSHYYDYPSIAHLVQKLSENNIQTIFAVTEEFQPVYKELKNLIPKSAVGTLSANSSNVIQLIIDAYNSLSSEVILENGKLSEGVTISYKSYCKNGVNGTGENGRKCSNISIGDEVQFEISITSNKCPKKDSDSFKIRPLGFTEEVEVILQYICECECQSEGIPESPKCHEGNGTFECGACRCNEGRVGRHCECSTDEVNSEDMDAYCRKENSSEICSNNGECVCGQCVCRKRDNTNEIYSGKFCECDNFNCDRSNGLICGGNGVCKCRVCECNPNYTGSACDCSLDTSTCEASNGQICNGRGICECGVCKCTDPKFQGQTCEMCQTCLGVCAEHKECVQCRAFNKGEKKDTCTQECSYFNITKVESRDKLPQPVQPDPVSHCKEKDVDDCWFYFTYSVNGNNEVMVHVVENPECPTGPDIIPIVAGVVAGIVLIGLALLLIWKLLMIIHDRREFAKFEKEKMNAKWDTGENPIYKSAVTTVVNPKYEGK
Integrin beta-1 (Homo sapiens) + Integrin alpha-4 (Homo sapiens), sequence (P13612 whole entry, looked up): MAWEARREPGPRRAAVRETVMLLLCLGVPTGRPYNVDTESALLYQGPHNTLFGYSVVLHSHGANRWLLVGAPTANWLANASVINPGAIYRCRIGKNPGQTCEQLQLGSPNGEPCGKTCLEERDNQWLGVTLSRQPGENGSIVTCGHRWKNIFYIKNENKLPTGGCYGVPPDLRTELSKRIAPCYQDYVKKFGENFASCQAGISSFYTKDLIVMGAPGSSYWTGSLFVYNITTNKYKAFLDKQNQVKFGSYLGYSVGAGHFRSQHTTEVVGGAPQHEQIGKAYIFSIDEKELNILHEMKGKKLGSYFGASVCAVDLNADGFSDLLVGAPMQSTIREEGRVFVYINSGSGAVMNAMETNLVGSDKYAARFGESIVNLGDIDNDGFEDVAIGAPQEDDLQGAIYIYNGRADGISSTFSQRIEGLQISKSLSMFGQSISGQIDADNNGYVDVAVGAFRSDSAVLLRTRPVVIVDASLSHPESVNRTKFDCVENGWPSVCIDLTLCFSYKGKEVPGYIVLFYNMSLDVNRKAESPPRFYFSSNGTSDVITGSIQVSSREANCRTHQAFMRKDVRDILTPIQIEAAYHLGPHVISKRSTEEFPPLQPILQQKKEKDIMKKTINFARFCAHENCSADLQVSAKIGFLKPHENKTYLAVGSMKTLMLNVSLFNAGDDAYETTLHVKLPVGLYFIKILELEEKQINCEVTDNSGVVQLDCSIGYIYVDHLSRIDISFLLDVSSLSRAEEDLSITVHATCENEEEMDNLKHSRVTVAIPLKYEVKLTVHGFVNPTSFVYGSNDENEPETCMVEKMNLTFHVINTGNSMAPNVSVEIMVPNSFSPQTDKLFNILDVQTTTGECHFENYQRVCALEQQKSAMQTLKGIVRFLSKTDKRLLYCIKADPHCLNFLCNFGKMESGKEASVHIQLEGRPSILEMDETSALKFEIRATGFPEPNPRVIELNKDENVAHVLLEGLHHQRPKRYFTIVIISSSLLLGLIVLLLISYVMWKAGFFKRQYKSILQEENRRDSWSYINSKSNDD
Beta-adrenergic receptor kinase 1 (Homo sapiens), sequence (P25098 whole entry, looked up): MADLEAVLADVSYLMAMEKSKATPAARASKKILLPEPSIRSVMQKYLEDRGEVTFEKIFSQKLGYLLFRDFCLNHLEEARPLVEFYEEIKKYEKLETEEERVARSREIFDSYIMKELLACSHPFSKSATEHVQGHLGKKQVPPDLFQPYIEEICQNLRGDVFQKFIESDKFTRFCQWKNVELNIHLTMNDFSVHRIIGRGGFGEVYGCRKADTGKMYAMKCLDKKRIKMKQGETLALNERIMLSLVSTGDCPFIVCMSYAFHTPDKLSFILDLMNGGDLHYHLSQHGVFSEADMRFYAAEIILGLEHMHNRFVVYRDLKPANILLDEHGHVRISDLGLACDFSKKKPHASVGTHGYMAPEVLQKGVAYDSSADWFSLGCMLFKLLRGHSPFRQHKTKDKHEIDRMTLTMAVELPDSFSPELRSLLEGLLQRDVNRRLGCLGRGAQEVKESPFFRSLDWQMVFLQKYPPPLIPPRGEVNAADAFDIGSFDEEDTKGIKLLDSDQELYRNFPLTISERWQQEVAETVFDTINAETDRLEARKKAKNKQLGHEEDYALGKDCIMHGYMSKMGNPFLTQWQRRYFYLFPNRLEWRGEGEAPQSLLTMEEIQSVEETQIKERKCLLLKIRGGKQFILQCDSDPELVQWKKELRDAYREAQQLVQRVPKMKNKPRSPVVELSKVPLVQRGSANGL

With `Cc1ccccc1C(=O)NNc1ncnc2c1cnn2C` the percent of DMSO control GFP [1] was 104% (inactive), the GFP response vs DMSO [2] was 103% (inactive) and the percent response of DMSO control [3] was 91.2% (inactive). The GFP response vs DMSO [4] was 103% (inactive), the GFP response, % of DMSO [5] was 112% (inactive) and the double positive events [6] was 64.9%. For the same compound, the vesicle binding response [6] was 146% (inactive), the inhibition [7] was 3.99% (inactive) and the superoxide response (% of plate) [8] was 104% (inactive). For the same compound, the aptamer binding inhibition [9] was -2% (inactive), the response [10] was -18.4% (inactive) and the inhibition [11] was 15.7% (inactive). For the same compound, the response [12] was -4.35% (inactive), the binding (% of control) [13] was 107% (inactive) and the efflux inhibition (fraction of control) [14] was 0.08 (inactive). For the same compound, the inhibition [15] was -17% (inactive) and the differentiation response [16] was 6.83% (inactive).
For `COc1ccc(CC(=O)Nc2cccc(C(=O)Nc3ccccc3C(=O)O)c2)cc1OC`, the percent of DMSO control GFP [1] was 103% (inactive), the GFP response vs DMSO [2] was 102% (inactive) and the percent response of DMSO control [3] was 96.4% (inactive). The GFP response vs DMSO [4] was 103% (inactive), the GFP response, % of DMSO [5] was 108% (inactive) and the double positive events [6] was 61.5%. The vesicle binding response [6] was 181% (inactive), the inhibition [7] was 6.55% (inactive) and the superoxide response (% of plate) [8] was 108% (inactive). For the same compound, the aptamer binding inhibition [9] was 6% (inactive), the response [10] was -21.7% (inactive) and the inhibition [11] was -0.19% (inactive). For the same compound, the response [12] was 2.28% (inactive), the binding (% of control) [13] was 99.7% (inactive) and the efflux inhibition (fraction of control) [14] was 0 (inactive). For the same compound, the inhibition [15] was 8% (inactive) and the differentiation response [16] was 26.5% (inactive).
In the case of `Cc1cc(O)c(C(=O)Cc2csc(C)n2)c(O)c1`, the percent of DMSO control GFP [1] is reported as 102% (inactive), the GFP response vs DMSO [2] is reported as 109% (inactive) and the percent response of DMSO control [3] is reported as 98.2% (inactive). For the same compound, the GFP response vs DMSO [4] was 112% (inactive), the GFP response, % of DMSO [5] was 96.1% (inactive) and the double positive events [6] was 56.7%. For the same compound, the vesicle binding response [6] was 15.7% (inactive), the inhibition [7] was 1.12% (inactive) and the superoxide response (% of plate) [8] was 104% (inactive). For the same compound, the aptamer binding inhibition [9] was 5% (inactive), the response [10] was 2.72% (inactive) and the inhibition [11] was 6.62% (inactive). The response [12] was -0.65% (inactive), the binding (% of control) [13] was 99.5% (inactive) and the efflux inhibition (fraction of control) [14] was 0.46 (active). For the same compound, the inhibition [15] was 2% (inactive) and the differentiation response [16] was 6.49% (inactive).
With `NC(N)=NC(N)=Nc1ccc2ccccc2c1` the percent of DMSO control GFP [1] was 102% (inactive), the GFP response vs DMSO [2] was 97.4% (inactive) and the percent response of DMSO control [3] was 104% (inactive). The GFP response vs DMSO [4] was 85.4% (inactive), the GFP response, % of DMSO [5] was 95.8% (inactive) and the double positive events [6] was 58.7%. For the same compound, the vesicle binding response [6] was 183% (inactive), the inhibition [7] was 3.67% (inactive) and the superoxide response (% of plate) [8] was 106% (inactive). For the same compound, the aptamer binding inhibition [9] was 1% (inactive), the response [10] was 18% (inactive) and the inhibition [11] was 16% (inactive). For the same compound, the response [12] was -3.32% (inactive), the binding (% of control) [13] was 97.8% (inactive) and the efflux inhibition (fraction of control) [14] was -0.21 (inactive). The inhibition [15] was -3% (inactive) and the differentiation response [16] was -0.8% (inactive).
With `O=c1ccc2c(o1)/C(=C/C=C(Cl)Cl)CCC2` the percent of DMSO control GFP [1] was 101% (inactive), the GFP response vs DMSO [2] was 101% (inactive) and the percent response of DMSO control [3] was 90.1% (inactive). The GFP response vs DMSO [4] was 110% (inactive), the GFP response, % of DMSO [5] was 84% (inactive) and the double positive events [6] was 56.9%. For the same compound, the vesicle binding response [6] was 236% (inactive), the inhibition [7] was -7.25% (inactive) and the superoxide response (% of plate) [8] was 101% (inactive). For the same compound, the aptamer binding inhibition [9] was 2% (inactive), the response [10] was 62.6% (active) and the inhibition [11] was 60.4% (active). The response [12] was -6.24% (inactive), the binding (% of control) [13] was 101% (inactive) and the efflux inhibition (fraction of control) [14] was -0.06 (inactive). For the same compound, the inhibition [15] was 6% (inactive) and the differentiation response [16] was -10.4% (inactive).
With `Cc1c(Cc2ccccc2)c(=O)oc2c(CN(C)C)c(O)c(Cl)cc12` the percent of DMSO control GFP [1] was 98.2% (inactive), the GFP response vs DMSO [2] was 108% (inactive) and the percent response of DMSO control [3] was 94.2% (inactive). For the same compound, the GFP response vs DMSO [4] was 92.7% (inactive), the GFP response, % of DMSO [5] was 98% (inactive) and the double positive events [6] was 61.8%. For the same compound, the vesicle binding response [6] was 358% (inactive), the inhibition [7] was 0.58% (inactive) and the superoxide response (% of plate) [8] was 98.2% (inactive). The aptamer binding inhibition [9] was 3% (inactive), the response [10] was -3.4% (inactive) and the inhibition [11] was 0.49% (inactive). The response [12] was 0.93% (inactive), the binding (% of control) [13] was 99.3% (inactive) and the efflux inhibition (fraction of control) [14] was -0.39 (inactive). The inhibition [15] was 2% (inactive) and the differentiation response [16] was -5.62% (inactive).
In the case of `O=C(N/N=C\c1cc([N+](=O)[O-])ccc1N1CCOCC1)c1ccccn1`, the percent of DMSO control GFP [1] is reported as 107% (inactive), the GFP response vs DMSO [2] is reported as 102% (inactive) and the percent response of DMSO control [3] is reported as 107% (inactive). For the same compound, the GFP response vs DMSO [4] was 100% (inactive), the GFP response, % of DMSO [5] was 103% (inactive) and the double positive events [6] was 59.8%. For the same compound, the vesicle binding response [6] was 142% (inactive), the inhibition [7] was -7.79% (inactive) and the superoxide response (% of plate) [8] was 104% (inactive). For the same compound, the aptamer binding inhibition [9] was -2% (inactive), the response [10] was -1.25% (inactive) and the inhibition [11] was 1.39% (inactive). For the same compound, the response [12] was 4.27% (inactive), the binding (% of control) [13] was 102% (inactive) and the efflux inhibition (fraction of control) [14] was 0.35 (inactive). For the same compound, the inhibition [15] was -1% (inactive) and the differentiation response [16] was -11.9% (inactive).
For `COc1ccc(C2OC[C@H]3O[C@H](O)[C@H](NC(C)=O)[C@@H](O)[C@@H]3O2)cc1` (stereo partly drawn), the percent of DMSO control GFP [1] was 99.8% (inactive), the GFP response vs DMSO [2] was 106% (inactive) and the percent response of DMSO control [3] was 97.6% (inactive). The GFP response vs DMSO [4] was 95.9% (inactive), the GFP response, % of DMSO [5] was 97.5% (inactive) and the double positive events [6] was 76.5%. The vesicle binding response [6] was 135% (inactive), the inhibition [7] was 6.95% (inactive) and the superoxide response (% of plate) [8] was 98.6% (inactive). For the same compound, the aptamer binding inhibition [9] was 0% (inactive), the response [10] was 8.93% (inactive) and the inhibition [11] was 6.9% (inactive). The response [12] was 4.88% (inactive), the binding (% of control) [13] was 95.3% (inactive) and the efflux inhibition (fraction of control) [14] was -0.04 (inactive). The inhibition [15] was 12% (inactive) and the differentiation response [16] was -4.57% (inactive).
For `c1ccc(-c2ccccn2)nc1`, the percent of DMSO control GFP [1] was 103% (inactive), the GFP response vs DMSO [2] was 112% (inactive) and the percent response of DMSO control [3] was 107% (inactive). For the same compound, the GFP response vs DMSO [4] was 101% (inactive), the GFP response, % of DMSO [5] was 102% (inactive) and the double positive events [6] was 54.1%. For the same compound, the vesicle binding response [6] was 157% (inactive), the inhibition [7] was 6.95% (inactive) and the superoxide response (% of plate) [8] was 96.7% (inactive). The aptamer binding inhibition [9] was 8% (inactive), the response [10] was -1.6% (inactive) and the inhibition [11] was -7.99% (inactive). The response [12] was -2.77% (inactive), the binding (% of control) [13] was 101% (inactive) and the efflux inhibition (fraction of control) [14] was -0.08 (inactive). The inhibition [15] was 55% (active) and the differentiation response [16] was -4.57% (inactive).
